Source: PubChem BioAssay

What follows are compounds tested against Dickkopf-related protein 1 (Homo sapiens) (UniProt O94907) (assay: small molecules binding DKK1 protein – biochemical, small-molecule microarray, 635 nm fluorescence scan, primary screen (AID 1106;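 also: score merges emission near 667 nm with signal to noise over three replicate slides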)). Conditions: higher = more signal.
Sequence of Dickkopf-related protein 1 (Homo sapiens) (O94907 whole entry, looked up): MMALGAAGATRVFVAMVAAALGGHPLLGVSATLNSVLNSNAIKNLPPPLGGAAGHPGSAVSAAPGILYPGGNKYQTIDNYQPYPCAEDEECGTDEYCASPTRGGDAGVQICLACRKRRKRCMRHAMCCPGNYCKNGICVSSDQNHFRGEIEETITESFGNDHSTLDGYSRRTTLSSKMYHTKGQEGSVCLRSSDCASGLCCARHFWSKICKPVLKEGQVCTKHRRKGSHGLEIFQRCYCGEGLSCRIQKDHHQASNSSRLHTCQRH

SMILES	composite z-score
CCOc1ccc(N2C(=O)CSC2c2cccc([N+](=O)[O-])c2)cc1 (configuration not stated)	0.168
COc1cc(CO)cc(I)c1O[C@H]1C=C(C(=O)NCCO)C[C@@H](NC[C@@H]2CCCO2)[C@@H]1O	0.17
CCCNC(=O)[C@@H]1c2ccccc2C(=O)N(Cc2ccccc2OC)[C@H]1c1ccc(CO)cc1	0.216
COCCOC(=O)N1C(=O)[C@@]2(c3cc(C#CCCO)ccc31)[C@H](c1ccc(O)cc1)N1[C@H](c3ccccc3)[C@H](c3ccccc3)OC(=O)[C@H]1[C@@H]2C(=O)N1CCN(c2ncccn2)CC1	0.417

What follows are compounds tested on Inhibin beta A chain (activin A) (assay: small molecules binding activin A – biochemical, small-molecule microarray, 635 nm fluorescence scan, primary screen (AID 1107;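 also: mouse activin A protein probed at 4.33 µg/mL on printed slides; score merges bound-protein fluorescence near 667 nm with spot signal-to-noise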)). Conditions: INHBA, higher = more signal.

SMILES	composite z-score
COc1cc(CO)cc(I)c1O[C@H]1C=C(C(=O)NCCO)C[C@@H](N(C(=O)c2cc3ccccc3oc2=O)C2CCCCCC2)[C@@H]1O	-0.0101
O=C1C2C=CC(C(O)C=Cc3ccc([N+](=O)[O-])cc3)N(n3cnnc3)C2C(=O)N1Cc1ccccc1 (configuration not stated)	1.17
COCCOC(=O)N1C(=O)[C@@]2(c3ccccc31)[C@H](C(=O)N1CCc3cc(OC)c(OC)cc3C1)[C@H]1C(=O)O[C@H](c3ccccc3)[C@H](c3ccccc3)N1[C@@H]2c1ccc(O)cc1	0.407
C#CCN(C/C=C/c1ccccc1)[C@H](CO)c1ccccc1	-0.283
O=C1OCCC=C[C@H]2OC34C=CCN(c5ccc(Cl)cc5)C(=O)[C@H]3N(CCCO)C(=O)[C@@H]4C12 (some centres not stated)	1.52
CCCCC(O)C1C=CC2C(=O)N(C)C(=O)C2N1N1CCCCC1 (configuration not stated)	1.42
COc1cc2c(cc1OC)CN(C(=O)[C@H]1[C@@H]3C(=O)O[C@@H](c4ccccc4)[C@@H](c4ccccc4)N3[C@@H](c3ccccc3OCCO)[C@]13C(=O)Nc1ccc(C#CCCO)cc13)CC2	0.931
COCCCNC(=O)[C@@]1(Cc2ccccc2)N=C(c2ccc(OCCCO)cc2)O[C@H]1c1ccccc1CN=[N+]=[N-]	0.384
CC(C)Cc1ccc(CN2CC[C@@H](N)C2)cc1	0.419
C[N+](C)(C)CCCC[C@@H]1NC(=O)[C@H]2C[C@@H](C(=O)NCCCCCCNC(=O)CS)[C@@H](c3ccc(O)cc3)N2C1=O	0.507
COc1ccc(C#Cc2ccc3c(c2)[C@]2(C(=O)N3)[C@H](c3ccc(O)cc3)N3[C@H](c4ccccc4)[C@H](c4ccccc4)OC(=O)[C@H]3[C@@H]2C(=O)N2CCc3cc(OC)c(OC)cc3C2)cc1	0.155
[N-]=[N+]=Nc1ccccc1C[C@]1(C(=O)NCC(O)CO)N=C(c2ccc(OCCCO)cc2)O[C@H]1c1ccccc1 (some centres not stated)	0.537
CC(C)(C)OC(=O)CC[C@]1(C(=O)NCCN2CCOCC2)COC(c2ccc(OCCCO)cc2)=N1	0.295
[N-]=[N+]=NCc1ccccc1C[C@@]1(C(=O)NCC(O)CO)N=C(c2ccc(OCCCO)cc2)O[C@@H]1c1ccccc1 (some centres not stated)	0.377
CC(C)[Si](C#CCCCC#N)(Oc1ccccc1Br)C(C)C	0.32
C=CCN1Cc2ccccc2[C@@H]2OC(c3ccc(OCCCO)cc3)=N[C@]2(CCS(=O)(=O)c2ccccc2)C1=O	1.1
CCOC(=O)C1=C[C@@H](C(C)C)N(S(=O)(=O)c2ccc(C)cc2)[C@H]1c1ccccc1F	0.442
[N-]=[N+]=NCc1ccccc1[C@@H]1OC(c2ccc(OCCCO)cc2)=N[C@]1(CCS(=O)(=O)c1ccccc1)C(N)=O	1.3
OCCCC1=CC(C2CC2)N(Cc2cccc(OC(F)(F)F)c2)CC1 (configuration not stated)	0.526
Cc1ccc([C@H]2C(C(=O)O)=CCN2S(=O)(=O)c2ccc(C)cc2)cc1	1.03
COc1ccc([Si](C)(C)[C@H]2[C@H](CCO)O[C@@]3(C(=O)N(Cc4ccccc4)c4ccc(N5CCCCC5=O)cc43)[C@@H]2C)cc1	0.301
CC#CC(=O)Oc1ccc(Br)cc1C=CC(=O)OCC	1.24
COc1cc(OC)c(C(O)C2C=CC3C(=O)NC(=O)C3N2Nc2ccccn2)cc1Br (configuration not stated)	0.811
O=C1[C@H]2C=C(I)[C@H](C[C@@H]2OCCCCO)[C@@]12CO2	0.873
C=C(CCCC)/C(=C/C[C@H](OC(C)=O)c1ccc(OCCO)cc1)c1cnc2ccccc2c1	1.53
COc1ccc(CCNC(=O)[C@@]2(C)c3ccccc3C(=O)N(c3ccc(C)cn3)[C@H]2c2ccc(CO)cc2)cc1	0.453
C=CCC(OC(C)=O)[C@@H]1[C@@H](N(Cc2ccc(-c3cccc(C(F)(F)F)c3)o2)C(=O)Cc2ccc(OC)cc2)c2cc(OCCCO)ccc2N1C(=O)c1ccc2ccccc2c1 (some centres not stated)	1.39
CN(C)CCCC[C@@H]1NC(=O)[C@H]2C[C@@H](C(=O)NCCCCCN)[C@@H](c3cccc(OCCO)c3)N2C1=O	1.41
